Assay results from PubChem BioAssay AID1159580 (chemical genetic matrix, 2015).
Among all 5,500 compounds or so, about 2,000 (36%) were called active. Another 18% or so got no clear call; they are omitted. No stated cut-off is given here; in the data, active means normalized growth mostly below about 0.91 (no sharp cut-off); inconclusive means no clear call, values can overlap the other calls; inactive means mostly above about 0.92. This is one part of the list.

Assay: chemical genetic growth profiling, strain panel (AID 1159580);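 further: tested at 20 µM; growth read once vehicle control cultures reached saturation at 30 °C; 1 = growth at the plate median or of vehicle wells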
Details: S. cerevisiae deletion strains, growth OD

Measured: normalized growth

CO[C@H]1[C@@H](O)[C@@H](C)O[C@H](O[C@H]2CCC3(C)C4CCC5(C)[C@@H](C6=CC(=O)OC6)CC[C@]5(O)[C@@H]4CC[C@]3(O)C2)[C@@H]1O (stereo not given in full)
inactive: locus YAL021C, strain ccr4, stronger effect = lower value 0.993 | locus YAL026C, strain drs2, stronger effect = lower value 1.04 | locus YAL030W, strain snc1, stronger effect = lower value 1.03 | locus YBL061C, strain skt5, stronger effect = lower value 1.05 | locus YBR009C, strain hhf1, stronger effect = lower value 1.02 | locus YBR023C, strain chs3, stronger effect = lower value 1.03 | locus YBR171W, strain sec66, stronger effect = lower value 1.03 | locus YBR231C, strain swc5, stronger effect = lower value 1.02 | locus YBR279W, strain paf1, stronger effect = lower value 1.02 | locus YCL011C, strain gbp2, stronger effect = lower value 1.03 | locus YCL016C, strain dcc1, stronger effect = lower value 1.02 | locus YCL061C, strain MRC1, stronger effect = lower value 1.02 | locus YCL069W, strain vba3, stronger effect = lower value 1.02 | locus YCR088W, strain abp1, stronger effect = lower value 1.02 | locus YDL005C, strain med2, stronger effect = lower value 1.03 | locus YDL040C, strain nat1, stronger effect = lower value 1 | locus YDR001C, strain nth1, stronger effect = lower value 1.02 | locus YDR069C, strain doa4, stronger effect = lower value 1.03 | locus YDR137W, strain rgp1, stronger effect = lower value 1.04 | locus YDR159W, strain sac3, stronger effect = lower value 1.04 | locus YDR195W, strain ref2 1.01 | locus YDR297W, strain sur2, stronger effect = lower value 1.04 | locus YDR334W, strain swr1, stronger effect = lower value 1.02 | locus YDR335W, strain msn5, stronger effect = lower value 1.02 | locus YDR392W, strain spt3, stronger effect = lower value 1.02 | locus YEL003W, strain gim4, stronger effect = lower value 1.02 | locus YEL037C, strain rad23, stronger effect = lower value 1.02 | locus YEL061C, strain CIN8 (second series), stronger effect = lower value 1.02 | locus YER015W, strain faa2, stronger effect = lower value 1.02 | locus YER016W, strain bim1, stronger effect = lower value 1.02 | locus YER111C, strain swi4, stronger effect = lower value 1.03 | locus YER155C, strain BEM2 (second series), stronger effect = lower value 1.04 | locus YFR010W, strain ubp6, stronger effect = lower value 1.04 | locus YGL167C, strain pmr1, stronger effect = lower value 1.03 | locus YGL173C, strain kem1, stronger effect = lower value 1.04 | locus YGL227W, strain vid30, stronger effect = lower value 1.01 | locus YGL240W, strain doc1, stronger effect = lower value 1.04 | locus YGL253W, strain hxk2, stronger effect = lower value 1.03 | locus YHR013C, strain ard1, stronger effect = lower value 1.04 | locus YHR027C, strain rpn1, stronger effect = lower value 1.05 | locus YHR030C, strain SLT2, stronger effect = lower value 1.05 | locus YHR079C, strain IRE1, stronger effect = lower value 1.08 | locus YHR142W, strain chs7, stronger effect = lower value 1.03 | locus YJL092W, strain hpr5, stronger effect = lower value 1.02 | locus YJL095W, strain BCK1 (second series), stronger effect = lower value 1.02 | locus YJL095W, strain BCK1, stronger effect = lower value 1.04 | locus YJL115W, strain asf1, stronger effect = lower value 1.04 | locus YJL129C, strain trk1, stronger effect = lower value 1.03 | locus YJL154C, strain vps35, stronger effect = lower value 1.02 | locus YJL164C, strain tpk1, stronger effect = lower value 1.01 | locus YJL166W, strain qcr8, stronger effect = lower value 1.03 | locus YJL187C, strain SWE1, stronger effect = lower value 1.03 | locus YJR066W, strain TOR1, stronger effect = lower value 1.01 | locus YKL160W, strain elf1, stronger effect = lower value 1.01 | locus YKR026C, strain gcn3, stronger effect = lower value 1.02 | locus YKR091W, strain srl3, stronger effect = lower value 1.02 | locus YLL001W, strain dnm1, stronger effect = lower value 1.03 | locus YLL026W, stronger effect = lower value 1.03 | locus YLL041C, strain sdh2, stronger effect = lower value 1.02 | locus YLR027C, strain aat2, stronger effect = lower value 1 | locus YLR113W, strain HOG1, stronger effect = lower value 0.976 | locus YLR221C, strain rsa3, stronger effect = lower value 1.03 | locus YLR258W, strain gsy2, stronger effect = lower value 1 | locus YLR262C, strain YPT6 (second series), stronger effect = lower value 1.03 | locus YLR320W, strain mms22, stronger effect = lower value 1.03 | locus YLR342W, strain FKS1, stronger effect = lower value 1.03 | locus YLR357W, strain rsc2, stronger effect = lower value 1.06 | locus YLR370C, strain arc18, stronger effect = lower value 1.01 | locus YLR384C, strain iki3, stronger effect = lower value 1.04 | locus YML120C, strain ndi1, stronger effect = lower value 1.01 | locus YMR058W, strain fet3, stronger effect = lower value 1.03 | locus YMR125W, strain sto1, stronger effect = lower value 1.03 | locus YMR129W, stronger effect = lower value 1.02 | locus YMR205C, strain PFK2, stronger effect = lower value 1.06 | locus YMR231W, strain pep5, stronger effect = lower value 1 | locus YNL071W, strain lat1, stronger effect = lower value 1.02 | locus YNL183C, strain NPR1, stronger effect = lower value 1 | locus YNL209W, strain ssb2, stronger effect = lower value 1.02 | locus YNL248C, strain rpa49, stronger effect = lower value 1.03 | locus YNL322C, strain KRE1 (second series), stronger effect = lower value 1.02 | locus YNR049C, strain mso1, stronger effect = lower value 1.04 | locus YOR001W, strain rrp6, stronger effect = lower value 1.03 | locus YOR070C, strain gyp1, stronger effect = lower value 1.02 | locus YOR080W, strain dia2, stronger effect = lower value 1.04 | locus YOR083W, strain WHI5, stronger effect = lower value 1.02 | locus YOR106W, strain vam3, stronger effect = lower value 1.03 | locus YOR231W, strain MKK1, stronger effect = lower value 1.04 | locus YOR265W, strain rbl2, stronger effect = lower value 1.04 | locus YOR270C, strain vph1, stronger effect = lower value 1.08 | locus YOR290C, strain snf2, stronger effect = lower value 1.01 | locus YPL051W, strain arl3, stronger effect = lower value 1.01 | locus YPL078C, strain atp4, stronger effect = lower value 1.02 | locus YPL106C, strain sse1, stronger effect = lower value 1.02 | locus YPL240C, strain hsp82, stronger effect = lower value 1.01 | locus YPL256C, strain CLN2, stronger effect = lower value 1.08
